Hits are enriched below; roughly 7.3% of the tested compounds scored in any of these assays.
Luc counter – Counterscreen for Luciferase (Kinase-Glo TM) Inhibition. hit rate 0.28% among 200,000. Kinase-Glo luciferase, ATP luminescence, 8 min. Potency, µM (highest dose often 38.3 µM), for the others: at the highest dose activity change, negative = inhibition, hits mostly inhibitors. AID 1379, 2008; also: % is scaled to controls: 0 for no effect and ±100 for the full control effect; nearly all actives have a fitted effect of over 60% in size
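Luminescence was the read-out, taken after 8-minute incubation at ambient temperature. Luciferase turned over luciferin with 10 uM ATP in imidazole pH 7.2 buffer containing KCl, MgCl2, Tween 20 and BSA.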
SMN2 splice enh – qHTS Assay for Enhancers of SMN2 Splice Variant Expression; HEK293 SMN2-luciferase splicing reporter, luminescence, 30-36 h; Potency, µM (titrated, usually from 46.1 µM), for inactives: top-dose activity change, positive = activation, most hits filed as activators; hit rate 2.8% among 210,000; AID 1458, 2008; also: % of control where 0% means no effect; nearly all actives have a fitted effect of over 55% in size
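HEK293 cells carry an SMN2 […]–luciferase reporter in which exon 7 inclusion puts luciferase in frame. Cells were plated 10-12 h before compound addition, then incubated 30-36 h at 37C. ONE-Glo luminescence was read; sodium butyrate at 4.5 mM final served as control.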
Rab9 promoter act – qHTS Assay for Rab9 Promoter Activators | hit rate 2.8% among 320,000 | Potency, µM (top dose mostly 9.22 µM), inactives show at the top dose activation, negative = inhibition, hits mostly activators | Huh7 Rab9 promoter-luciferase reporter, luminescence, 24 h; also: % of control where 0% means no effect; nearly all actives have a fitted effect of over 60% in size
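Steps: seed 1500 Huh7 Rab9-luc cells per well, rest 2 h at 37 °C; add compound in DMSO; incubate 24 h; add luciferase reagent, 10 min ambient; read luminescence.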
FLuc counter – qHTS profiling assay for firefly luciferase inhibitor/activator using purifed enzyme and Km concentrations of substrates (counterscreen for miR-21 project) | purified FLuc, Km substrates, luminescence inhibition | hit rate 6.9% among 360,000 | Luciferin 4-monooxygenase (Photinus pyralis), P08659 | AID 588342, 2011 | Potency, µM (titrated, usually from 57.5 µM), for the others: at the top dose activity change, negative = inhibition, usual class: inhibitors;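 also: plate controls were vehicle for no effect and reference inhibitor for full effect; nearly all actives have a fitted effect of over 55% in size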
Target sequence (P08659 whole entry, looked up): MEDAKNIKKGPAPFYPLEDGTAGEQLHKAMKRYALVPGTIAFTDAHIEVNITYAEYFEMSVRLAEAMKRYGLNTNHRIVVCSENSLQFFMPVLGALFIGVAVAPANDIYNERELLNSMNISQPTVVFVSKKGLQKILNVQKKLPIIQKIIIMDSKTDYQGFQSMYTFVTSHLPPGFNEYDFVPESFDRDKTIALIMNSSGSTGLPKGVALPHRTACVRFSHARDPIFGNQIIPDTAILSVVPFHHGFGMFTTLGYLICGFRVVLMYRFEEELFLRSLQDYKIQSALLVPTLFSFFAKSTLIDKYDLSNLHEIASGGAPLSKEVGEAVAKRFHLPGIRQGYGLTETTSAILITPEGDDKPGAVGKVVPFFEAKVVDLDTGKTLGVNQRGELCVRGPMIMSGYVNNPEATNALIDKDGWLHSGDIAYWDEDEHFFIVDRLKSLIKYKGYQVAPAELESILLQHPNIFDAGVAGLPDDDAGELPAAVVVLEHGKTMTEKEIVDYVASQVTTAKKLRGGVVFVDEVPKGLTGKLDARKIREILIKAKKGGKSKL
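Biochemical qHTS of compounds, final roughly 60 µM downward over six points, against 10 nM purified firefly luciferase using Km concentrations of substrates (10 uM D-luciferin, 10 uM ATP) in Tris acetate pH 7.5 buffer; luminescence output.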
ELG1 genotox – qHTS screen for small molecules that induce genotoxicity in human embryonic kidney (HEK293T) cells expressing luciferase-tagged ELG1 | HEK293T ELG1-luciferase reporter, luminescence, 16 h | Potency, µM (titrated, usually from 46 µM), for the others: at the highest dose activity change, positive = activation, usual class: activators | hit rate 1.3% among 330,000 | AID 504466, 2011; also: % of control where 0% means no effect; nearly all actives have a fitted effect of over 60% in size
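DMSO vehicle served as control against compound-treated ELG1-luciferase HEK293T cells; exposure lasted 16 hr at 37 °C and 5% CO2, followed by ONE-Glo luminescence detection after 30 min.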
NPC1 promoter act – qHTS Assay for NPC1 Promoter Activators; Huh7 NPC1 promoter luciferase reporter, 24 h; Potency, µM (titrated, usually from 9.22 µM), without a hit: top-dose activation, actives largely listed as activators; hit rate 2.4% among 320,000; AID 485313, 2010; also: % of control where 0% means no effect; nearly all actives have a fitted effect of over 60% in size
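Stably transfected Huh7 (NPC1 promoter→luciferase), 1500 cells/well in Opti-MEM + 10% FBS, 2 h settle, then compound 24 h at 37 °C. Luminescence after 10 min with Amplite reagent.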
The depositor's hits bear a star; ? = inconclusive; nt = no result given; [ ] = remark or other dose. Calls follow the shape of the dose curve; as a rule, active = well fitted curve in the direction sought with a large enough effect; inconclusive = small, poorly fitted or top-dose-only effect, or another doubt; inactive = no such curve, though single readings can be large; an effect the other way counts as inactive or inconclusive. Potency is read from the fitted curve at half-maximal effect.

SMILES	Luc counter	SMN2 splice enh	Rab9 promoter act	FLuc counter	ELG1 genotox	NPC1 promoter act
Cc1nn(-c2ccccc2)c(C)c1/C=N/NC(=O)c1ccccc1O	nt	nt	12%	1.9µM*	9%	2%
COc1cc(/C=N/NC(=S)Nc2cccc(C(=O)O)c2)ccc1O	-1%	10%	?	4.3µM*	1%	?
COc1ccc(C(=O)Nc2cc3c4c(c2)C(C)C(=O)N4CCC3)cc1 (stereo not drawn)	nt	nt	20%	12µM*	?	10%
O=C(Nc1ccc2oc(-c3ccccc3)nc2c1)c1ccccc1F	2%	13µM*	2.5µM*	?	19%	?
CCOc1ccc(N(CC)C(=O)Cn2cnc3sc(C)c(S(=O)(=O)N4CCN(c5ncccn5)CC4)c3c2=O)cc1	nt	-7%	nt	-8%	nt	nt
CCOc1cccc2cc(-c3cn4c(n3)sc3ccccc34)c(=O)oc12	nt	nt	nt	0.48µM*	nt	nt
CCOc1ccc(CNC(=O)c2cccn2-c2nnc(N3CCCCC3)s2)cc1OC	nt	nt	nt	-9%	nt	nt
CCn1c(C)nc2cc(C(=O)NNC(=S)Nc3ccccc3Cl)ccc21	4%	?	?	17µM*	?	?
CN(C)/C=N/c1nc(-c2ccc3ccccc3c2)cs1	nt	nt	0.35µM*	4.8µM*	?	0.5µM*
O=C1NN(c2ccccc2)C(=O)/C1=C/c1cccs1	-4%	3%	-10%	19µM*	1%	-4%
Cc1ccc(-n2ncc3c(NCc4cccnc4)ncnc32)c(C)c1	-2%	-84%	-22%	-15%	10%	-9%
COC(=O)c1cccc(NC(=O)c2cc3ccccc3o2)c1	nt	nt	0.71µM*	2.1µM*	16%	0.71µM*
Cc1cc(N/N=C/c2ccc(N(C)C)cc2)c2ccccc2n1	nt	nt	-3%	?	8%	-3%
Cc1cc(/C=C2\SC(=S)NC2=O)c(C)n1C	-3%	11%	-7%	27µM*	11%	3%
CCOC(=O)Cc1csc(NC(=O)c2cc(C)cc(C)c2)n1	-3%	-10%	-8%	-18%	-6%	-2%
CC1CCN(c2ccc(-c3cccc(NS(=O)(=O)c4cccs4)c3)nn2)CC1	nt	nt	nt	0.48µM*	nt	nt
Cc1c(C(=O)N(C)C)sc2c1c(=O)n(-c1ccc(F)cc1)c(=O)n2Cc1ccccc1C#N	nt	nt	nt	1%	nt	nt
Fc1ccc(C(Nc2ccccc2Cl)c2nnc(-c3ccccc3Cl)o2)cc1 (stereo not drawn)	nt	-17%	nt	-19%	nt	nt
O=C(CSc1nccn1-c1ccc(Cl)cc1)Nc1cccc2ccccc12	nt	nt	nt	-14%	nt	nt
CNc1nc(-c2ccc3c(c2)CCN3C(=O)c2ccc(F)cc2)cs1	-4%	2%	?	12µM*	3%	25%
CCOc1ccc2oc(C(=O)NC3CC(C)(C)NC(C)(C)C3)c(C)c2c1	-3%	-4%	-3%	-3%	6%	0%
CC(=O)Nc1sc(N/N=C/c2ccc(O)cc2)nc1-c1ccc(C)cc1	nt	nt	10%	2.4µM*	?	1%
Cc1ccccc1OCc1nc2c3c(ncn2n1)-c1ccccc1CC31CCCC1	-2%	-32%	0%	0%	2%	-6%
Clc1ccccc1-c1nc2ccccc2[nH]1	nt	nt	2µM*	8.5µM*	?	2.8µM*
O=[N+]([O-])c1cccc(C(F)(F)F)c1	nt	-6%	nt	nt	nt	nt
Oc1ccccc1/C=N/N1CCCCC1	-5%	2%	14%	24µM*	?	0%
CSc1ccc(CCNC(=O)c2ccc(-n3c(C)cc4c3CCCC4)cc2)cc1	nt	nt	nt	-3%	nt	nt
COc1ccccc1-c1cc2nc(C)cc(C)n2n1	nt	nt	18%	15µM*	?	27%
CC1CCN(S(=O)(=O)c2ccc3c(c2)CCC(=O)N3CC(=O)Nc2cccc(C#N)c2)CC1	nt	nt	-5%	-2%	nt	8%
COc1ccc(-c2nn(-c3ccccc3)cc2/C=N/NC(=O)c2ccc3c(c2)OCO3)cc1	2%	25%	3%	?	-8%	1%
